Only some compounds are listed: those with a hit (about 15% of all), similar ones and a draw of the others.
HCMV antiviral: blocks human cytomegalovirus replication | activity change, negative = inhibition, % at 57.5 µM | AID 1259415 | actives 4.5% (n = 410,000) | HFF cells, HCMV-luciferase reporter, 72 h; stronger effect = lower value; in the data active = activity change below about -60%; inconclusive = no clear call, values can overlap the other calls; inactive = above about -39%; note: % is set by controls: 0 for no effect and ±100 for the full control effect
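Two compound doses tested in HFFs infected with HCMV-luciferase, MOI 1 PFU/cell, 72 h at 37C. Lysate luminescence read with OneGlo; data normalized against buffer-only and 10uM Salinomycin inhibitor controls.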
Pf growth 96h: P. falciparum growth inhibition at 96 hour, primary screen for plastid delayed-death inhibitors. AID 504834. P. falciparum luciferase reporter growth, 96 h. actives 6.9% (n = 320,000). Potency, µM (top dose mostly 28.7 µM), for the others: at the highest dose activity change, negative = inhibition, hits mostly inhibitors; note: potency is the fitted concentration of half-maximal effect; % is set by controls: 0 for no effect and ±100 for the full control effect
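P. falciparum expressing integrated firefly luciferase, in erythrocytes at 2% hematocrit, 0.05% parasitemia, incubated with compounds 96 h at 37 C, 5% CO2. Growth inhibition read as loss of luminescence; two-generation exposure targets delayed-death apicoplast inhibitors.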
Sm TGR block: blocks Schistosoma mansoni thioredoxin glutathione reductase; purified TGR, DTNB reduction, TNB absorbance 405 nm; Q962Y6; Potency, µM (titrated, usually from 114 µM), for the others: top-dose activity change, negative = inhibition, usual class: inhibitors; actives 3% (n = 360,000); note: potency is the fitted concentration of half-maximal effect; % is set by controls: 0 for no effect and ±100 for the full control effect; nearly all actives have a fitted effect of over 60% in size
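First, TGR (20 nM dispensed) and NADPH were mixed with compound. Second, a 15 min room-temperature incubation followed. Third, further NADPH and then DTNB were added to start the reaction. Finally, TNB absorbance was monitored kinetically.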
SARS PLP yeast: inhibitors of SARS-CoV papain-like protease in yeast | S. cerevisiae expressing SARS-CoV PLpro, growth rescue | Potency, µM (titrated, usually from 32.9 µM), without a hit: top-dose activity, positive = growth rescue, usual class: activators | actives 0.19% (n = 330,000) | AID 485353; calls by dose curve; note: potency is the fitted concentration of half-maximal effect; 0% is about no effect; nearly all actives have a fitted effect of over 55% in size
Pf growth 48h: P. falciparum growth inhibition at 48 hours (one generation). AID 504832. P. falciparum luciferase growth in erythrocytes, 48 h. actives 5.9% (n = 310,000). Potency, µM (top dose mostly 28.7 µM), for the others: at the highest dose activity change, negative = inhibition, most hits filed as inhibitors; note: potency is the fitted concentration of half-maximal effect; % is set by controls: 0 for no effect and ±100 for the full control effect
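First compound was added to culture medium, then infected red cells at 0.1% parasitemia and 2% hematocrit (final). After incubation at 37 C under 5% CO2, luciferase detection reagent was dispensed and light output recorded.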
HCV inhibitor: inhibitors of hepatitis C virus infection; Huh7.5.1 HCVcc-Cre infection, luciferase reporter, 44 h; actives 3.4% (n = 340,000); Potency, µM (doses to about 41.8 µM), inactives show at the top dose activity change, negative = inhibition, usual class: inhibitors; note: potency is the fitted concentration of half-maximal effect; % is set by controls: 0 for no effect and ±100 for the full control effect
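A cell-based infection assay in which seeded cells (1,000 per well) receive test compound after 4 h, are inoculated with HCVcc-Cre at approximately 0.5 moi, and are incubated 44 h before luminescence detection.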
* hit, by the source's call; [ ] = dose if it differs, or a comment. Unless noted, calls come from the whole dose curve; as a rule, active = well fitted curve in the direction sought with a large enough effect; inconclusive = small, poorly fitted or top-dose-only effect, or another doubt; inactive = no such curve, though single readings can be large; an effect the other way counts as inactive or inconclusive.

O=[N+]([O-])c1ccc(Nc2ccccc2)nc1 was read as HCMV antiviral 6, Pf growth 96h 314%, Sm TGR block -11%, SARS PLP yeast 6%, Pf growth 48h 39% and HCV inhibitor -12%.
Screening Cc1ccc(CNC(=O)c2cc3c(s2)-c2ccc(Cl)cc2SC3)cc1 returned HCMV antiviral -5 and Sm TGR block -3%.
For O=C(Nc1ccc(F)cc1)C(CCc1ccccc1)N1CCN(c2ccncc2)CC1 (configuration not stated) the results were HCMV antiviral 46.
`CN(CC(=O)Nc1cccc(F)c1)C(=O)C1CCC(C(=O)N(C)CC(=O)Nc2cccc(F)c2)CC1` (configuration not stated) gave HCMV antiviral -24 and HCV inhibitor -3%.
Screening COCCn1c(NC(=S)NC(=O)C23CC4CC(CC(C4)C2)C3)cc(=O)[nH]c1=O returned HCMV antiviral 32, Pf growth 96h 15µM*, Sm TGR block -3%, SARS PLP yeast 0%, Pf growth 48h inconclusive and HCV inhibitor 7%.
For CCCCC1CCC(C(=O)Nc2ccccc2N2CCOCC2)CC1 (configuration not stated) the results were HCMV antiviral -15, Pf growth 96h inconclusive, Sm TGR block 7%, SARS PLP yeast -2%, Pf growth 48h 15µM* and HCV inhibitor inconclusive.
CN(Cc1ccon1)C(=O)CC1C(=O)NCCN1Cc1ccccc1C(F)(F)F (configuration not stated) was read as HCMV antiviral -1, Pf growth 96h inconclusive, Sm TGR block inconclusive, SARS PLP yeast 1%, Pf growth 48h -17% and HCV inhibitor 6%.
Screening O=C(Cc1ccccc1)NCc1ccc(-n2cccc2)cc1 returned HCMV antiviral 12, Pf growth 96h 53%[1.15 µM], Sm TGR block -1%, SARS PLP yeast 0%, Pf growth 48h 7% and HCV inhibitor inconclusive.
`COc1ccc(NS(=O)(=O)c2ccc(N3CCCC3)c(NC(=S)Nc3cccc(S(=O)(=O)N(C)C)c3)c2)cc1` gave Pf growth 96h inconclusive, Sm TGR block 3%, SARS PLP yeast -4%, Pf growth 48h inconclusive and HCV inhibitor -24%.
Screening Cc1ccsc1/C=N/NC(=S)NCc1ccccc1 returned HCMV antiviral 12, Pf growth 96h -24%, Sm TGR block 8%, SARS PLP yeast 16%, Pf growth 48h 2.9µM* and HCV inhibitor inconclusive.
Screening Cc1ccc(S(=O)(=O)Cn2nnnc2C(C(C)C)N2CCN(c3nc4ccccc4s3)CC2)cc1 (configuration not stated) returned HCMV antiviral -12, Pf growth 96h inconclusive, Sm TGR block -4%, SARS PLP yeast -4%, Pf growth 48h 4.7µM* and HCV inhibitor inconclusive.
For CC1CCN(S(=O)(=O)c2ccc3c(c2)C(=NO)c2cc(S(=O)(=O)N4CCC(C)CC4)ccc2-3)CC1 the results were HCMV antiviral -99*, Pf growth 96h 5.9µM*, Sm TGR block 10%, SARS PLP yeast -2%, Pf growth 48h inconclusive and HCV inhibitor 2µM*.
`CC(C)(CO)NC(=S)NCc1ccco1` gave HCMV antiviral -36, Pf growth 96h 35%, Sm TGR block 25µM*, SARS PLP yeast -1%, Pf growth 48h inconclusive and HCV inhibitor 11%.
Screening CCOC(=O)C=Nc1c(N)n(C)c(=O)n(C)c1=O returned HCMV antiviral 5, Pf growth 96h 0%, Sm TGR block 6%, SARS PLP yeast 7%, Pf growth 48h 12% and HCV inhibitor 8%.
Screening CCSc1nc(-c2ccccc2)nc(C(Cl)Cl)n1 returned HCMV antiviral -82*, Pf growth 96h 75%, Sm TGR block -4%, SARS PLP yeast 2%, Pf growth 48h -14% and HCV inhibitor inconclusive.
Screening Cc1cc(S(=O)(=O)N2CCCOC2CNC(=O)C(=O)NCc2cccs2)ccc1F (configuration not stated) returned HCMV antiviral 20, Pf growth 96h inconclusive, Sm TGR block -2%, SARS PLP yeast -8%, Pf growth 48h -13% and HCV inhibitor -19%.
`COc1ccc(/C=C/C(=O)OCC(=O)c2cc(C)ccc2C)cc1` gave HCMV antiviral -25.
`COc1ccccc1C(=O)N(Cc1sccc1C)C1CCS(=O)(=O)C1` (configuration not stated) gave HCMV antiviral -13, Pf growth 96h 2.1µM*, Sm TGR block 6%, SARS PLP yeast -10%, Pf growth 48h 2% and HCV inhibitor 34%.
Screening Cc1cc(C)cc(NC(=O)c2cccc(N3C(=O)C4C5C=CC(C5)C4C3=O)c2)c1 (configuration not stated) returned HCMV antiviral -13, Pf growth 96h 4.7µM*, Sm TGR block 0%, SARS PLP yeast 1%, Pf growth 48h inconclusive and HCV inhibitor -12%.
For COc1ccc(-c2nc3c(C#N)c[nH]n3c2NC2CCCC2)cc1 the results were HCMV antiviral -27 and Sm TGR block -16%.
For Cc1ccc(Cn2c(C(=O)O)c(CNCc3ccccc3Cl)c3ccc(C)cc32)cc1 the results were HCMV antiviral 14 and Sm TGR block -5%.
For COc1ccccc1-c1nnc(Sc2nc([N+](=O)[O-])nn2C)o1 the results were HCMV antiviral -75*, Pf growth 96h 1.9µM*, Sm TGR block inconclusive, SARS PLP yeast 14% and HCV inhibitor 10µM*.
Cc1ccc(N(Cc2ccccc2)C(=O)c2cc(S(=O)(=O)N3CCOCC3)ccc2F)cc1 was read as HCMV antiviral inconclusive, Pf growth 96h inconclusive, Sm TGR block 0%, SARS PLP yeast -2%, Pf growth 48h 12µM* and HCV inhibitor -1%.
O=C(O)CCC1(CCC(=O)O)CCCC(CCC(=O)O)(CCC(=O)O)C1=O was read as HCMV antiviral -25 and HCV inhibitor 8%.
Cc1oc(C(C)(C)C)cc1C(=O)NC(Cc1ccccc1)C(=O)O (configuration not stated) was read as HCMV antiviral -77*, Pf growth 96h inconclusive, Sm TGR block 0%, SARS PLP yeast 0%, Pf growth 48h 19% and HCV inhibitor 13%.
For COc1cccc(C(=O)NCC2CCN(c3ccc(S(=O)(=O)N4CCOCC4)cc3)CC2)c1 the results were HCMV antiviral 19, Pf growth 96h 5.2µM*, Sm TGR block -11%, SARS PLP yeast 2%, Pf growth 48h 12µM* and HCV inhibitor inconclusive.
